Hits are enriched below; roughly 4.3% of the tested compounds scored in any of these assays.
NadD block: inhibitors of S. aureus NadD, primary screen, biochemical, colorimetric, uHTS; purified NadD enzyme, colorimetric absorbance read-out; inhibition, % at 20 µM; actives 0.78% (n = 360,000); AID 602399, 2012; in the data active = inhibition above about 26%
NR3A LBD binder: binders of NR3A ligand-binding domain, primary screen, biophysical, differential scanning fluorimetry, uHTS; Glutamate receptor ionotropic, NMDA 3A (GRIN3A) ligand-binding domain; NR3A LBD differential scanning fluorimetry, Tm shift; 0% = protein alone, 100% = glycine-bound protein; Tm shift relative to glycine control, % at 25 µM; actives 2.5% (n = 340,000); AID 1259313, 2017;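 active = melting temperature shift of at least 10% of the positive control shift, at one fixed dose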
FAS TE block: FAS thioesterase domain inhibitors, primary screen, biochemical, fluorescence intensity, uHTS | Fatty acid synthase (Homo sapiens), P49327 | recombinant FAS-TE, OMFH fluorogenic substrate, fluorescence endpoint | inhibition, % at 15 µM | actives 0.67% (n = 360,000);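 active = compounds whose normalised, plate-corrected inhibition of enzyme fluorescence in the single-dose primary screen is 50% or more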;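 note: 0% = DMSO with enzyme and 100% = substrate without enzyme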
rCAG RNA binder: binders of r(CAG) RNA repeats, primary screen, biochemical, fluorescence; inhibition, % at 3 µM; r(CAG) RNA repeat, TO-PRO-1 dye displacement fluorescence; AID 651821, 2012; actives 1.3% (n = 370,000);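 active = inhibition above the plate cutoff, the mean of all test compounds on that plate plus 3 SD, cut at about 35% in these data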;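 note: 0% = DMSO alone and 100% = 100 µM mitoxantrone as full dye displacement; higher means more dye released from RNA so lower well fluorescence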
The depositor's hits bear a star; . = no result shown; ! = a repeat was not active.

SMILES	NadD block	NR3A LBD binder	FAS TE block	rCAG RNA binder
Cc1cccc(OCC(=O)NCC(=O)N/N=C/c2cc(Br)cc(Br)c2O)c1	22	17*	23	27
COC(=O)C1=C(C)N(Cc2ccccc2C(F)(F)F)C(=NCc2ccc3c(c2)OCO3)NC1CCc1ccccc1 (stereo unspecified)	.	.	.	10
O=C1C[C@H](C(=O)Nc2ccc(Cl)cc2)[C@@H](c2ccccc2)O1	.	.	.	0
CCOC(=O)C(/C(C)=N/NC(=O)C1CC1c1ccccc1)C(C)C (stereo unspecified)	-3	16*	-6	-1
O=C(OCc1ccc(Cl)cc1Cl)c1cccnc1Cl	-9	12*	25	-6
Cc1ccc(/C=N/NC(=O)c2nnn(-c3nonc3N)c2C(C)C)o1	3	-3	-2	-1
O=C(Nc1ccccc1C(=O)O)c1cccc(F)c1	-1	0	-5	0
COc1cc2c(cc1NC(=O)c1cccnc1)oc1ccccc12	7	20*	9	10
O=C1Nc2ccccc2C1=NN1CCCCCC1	3	0	-4	2
COc1ccc(C2CC(=O)C(c3cccc(Cl)c3)=CN2Cc2ccccc2)cc1 (stereo unspecified)	.	.	.	4
COCCN1Cc2cc(C(=O)OC)c3c(c2C1=O)c1ccccc1n3S(=O)(=O)c1ccc(C)cc1	.	.	.	17
C[C@H]1COc2cc(N3CCCC3)ccc2S(=O)(=O)N1C	.	.	.	0
COC(=O)[C@]12C[C@H](CC(=O)NCC34CC5CC(CC(C5)C3)C4)C(=O)N(Cc3ccccc3)C1=C[C@H](COCc1ccccc1)O[C@@H]2C	.	.	.	10
Cc1ccc(NC(=O)Nc2ccc(S(N)(=O)=O)cc2)cc1	-3	11*	1	3
Cc1c(C(=O)Nc2ccc3c(c2)OCO3)sc2nc(-c3ccccc3)cn12	20	27*	2	4
COc1cccc(-c2nc3ccccc3s2)c1	-2	3	5	-3
O=C(COC(=O)C1CC(=O)N(Cc2ccco2)C1)c1ccc(OC(=O)c2ccco2)cc1 (stereo unspecified)	36*	2	5	1
CCCc1cc(CCC)n2nc(N)nc2n1	-3	.	-8	0
CCN1C(=O)C(CC(=O)Nc2ccc(F)cc2)N(Cc2cccs2)C1=S (stereo unspecified)	-6	13*	31	1
O=C(COc1ccc(S(=O)(=O)N2CCOCC2)cc1)Nc1cccc([N+](=O)[O-])c1	-4	19*	24	3
COc1cc(CCNC(=O)c2cnn3ccccc23)cc(OC)c1OC	-3	22*	-5	0
CCN(CC)S(=O)(=O)c1cccc(NC(=O)Nc2cccc(C(F)(F)F)c2)c1	0	31*	31	19
Cc1ccc(S(=O)(=O)NCC(c2ccco2)N2CCc3ccccc32)cc1 (stereo unspecified)	-3	15*	24	-3
CCOc1cc(/C=N/Nc2nc(-c3cccc(S(=O)(=O)N4CCCC4)c3)cs2)ccc1O	45*	-6	26	25
C[C@H](CO)N1C[C@H](C)[C@@H](CN(C)C(=O)Nc2ccc(C(F)(F)F)cc2)Oc2c(NC(=O)Nc3ccc(C(F)(F)F)cc3)cccc2C1=O	-3	28*	79*	14
SMILES	NadD block	NR3A LBD binder	FAS TE block	rCAG RNA binder
O=C(Oc1ccc2ccccc2c1)c1ccccc1	-3	19*	28	3
CC(=O)c1sc(-c2ccccc2Cl)nc1C	0	1	-3	-6
CCN(c1ccccc1)S(=O)(=O)c1ccc(Cl)c(NC(=O)COC(=O)C2CC2C)c1 (stereo unspecified)	-11	-1	11	-8
CCOC(=O)c1sc(NC(C)=O)cc1C	0	-1	4	-1
COc1ccc(-c2cccc(NS(=O)(=O)c3cc([N+](=O)[O-])ccc3Cl)c2)nn1	-4	1	12	31
Cc1ccc(-c2cc(C(=O)NN=C/C=C/c3ccco3)[nH]n2)cc1C	.	.	.	28
Cc1cccc(C(=O)N2CCc3cc(-c4nc(NC(=O)CN5CCCC5)sc4C)ccc32)c1	8	1	1	3
CN(Cc1ccccc1)C(=O)OCc1cn(Cc2c(F)cccc2F)nn1	.	.	.	1
O=C(Nc1cccc([N+](=O)[O-])c1)C1CC(=O)N(C2CCCCC2)C1 (stereo unspecified)	0	14*	18	-3
COc1cc(/C=C/C(=O)O)cc(S(=O)(=O)Nc2ccc3cn[nH]c3c2)c1OC	5	-1	-8	3
COc1ccc2c(c1)c(CC(=O)NCc1cc([N+](=O)[O-])ccc1O)c(C)n2C(=O)c1ccc(Cl)cc1	33*	24*	15	7
FC(F)(F)c1nnc(-c2ccccc2)nc1Sc1ccccc1	17	-13	25	0
C#CCNC(=O)C[C@H]1C(=O)N(CCCOC)C2=CCCC[C@@]21C(=O)OCC	.	.	.	2
CCOC(=O)c1sc(-c2ccc(Br)cc2)cc1N	-7	16*	27	5
O=C(N/N=C/c1cccc(O)c1)N/N=C/c1cccc(O)c1	3	10*	2	2
O=C(Nc1cccc(-c2nc3ccccc3s2)c1)c1ccc2c(c1)OCO2	-2	10*	10	10
O=C(COc1ccc([N+](=O)[O-])cc1)Nc1ccc(S(=O)(=O)N2CCOCC2)cc1	-9	0	10	4
Oc1ccc(-c2nnc(Nc3cccc(O)c3)c3ccccc23)cc1	5	13*	-3	6
COc1ccc(Br)c2oc(SC)cc(=O)c12	-2	10*	-12	1
O=C(COc1ccc2ccc(=O)oc2c1)N1CCN(c2ccccc2)CC1	0	1	49	-8
O=C(CSc1nc(C(F)(F)F)cc(=O)[nH]1)N1CCC(Cc2ccccc2)CC1	6	13*	-4	3
O=C(Nc1ccc(S(=O)(=O)N2CCCC2)cc1)Nc1ccc(F)cc1F	-4	37*	4	10
O=C(Nc1ccccc1)Nc1nnc(SCc2ccc(Cl)cc2)s1	5	35*	0	13
COC(=O)[C@]12C[C@H](CC(=O)NCc3cccc(C(F)(F)F)c3)C(=O)N(CCc3ccc(OC)c(OC)c3)C1=C[C@H](C1CCCC1)O[C@@H]2C	.	.	.	2
CCC(C)Nc1nc(-c2ccc3c(c2)NC(=O)CO3)cs1 (stereo unspecified)	1	1	-3	10
CCc1ccc(CCNC(=O)OCCCN2CCC3(CCC(c4ccccc4)CC3)C2=O)cc1 (stereo unspecified)	.	.	.	7

Screens as filed in PubChem.
